Measurements as given in ChEMBL document CHEMBL4296182, “CO-ADD screening of NIH NCI Diversity Set V”.
For part of these data: Measured potencies and affinities stand elsewhere.

How the values were obtained:
Staphylococcus aureus = test: Antibacterial activity against Staphylococcus aureus MRSA ATCC 43300 (CO-ADD:GP_020); MIC in CAMBH media using NBS plates, by Resazurin F(560/590); type: functional; conditions: Concentration 20 uM, ASSAY_TEST Inhibition of Bacterial Growth, detection method Resazurin, Fluorescence (ex560/em590), MEDIA CAMHB, plate type 384well, CORNING #3640, time 18 hr
Acinetobacter baumannii = test: Antibacterial activity against Acinetobacter baumannii ATCC 19606 (CO-ADD:GN_034); MIC in CAMBH media using NBS plates, by Resazurin F(560/590); type: functional; conditions: Concentration 20 uM, ASSAY_TEST Inhibition of Bacterial Growth, detection method Resazurin, Fluorescence (ex560/em590), MEDIA CAMHB, plate type 384well, CORNING #3640, time 18 hr
Escherichia coli = test: Antibacterial activity against Escherichia coli ATCC 25922 (CO-ADD:GN_001); MIC in CAMBH media using NBS plates, by Resazurin F(560/590); type: functional; conditions: Concentration 20 uM, ASSAY_TEST Inhibition of Bacterial Growth, detection method Resazurin, Fluorescence (ex560/em590), MEDIA CAMHB, plate type 384well, CORNING #3640, time 18 hr
Klebsiella pneumoniae = conditions: Concentration 20 uM; ASSAY_TEST Inhibition of Bacterial Growth; detection method Absorption (OD600); MEDIA CAMHB; plate type 384well; NBS; CORNING #3640; time 18 hr
Candida albicans = conditions: 20 µM
Cryptococcus neoformans = conditions: Concentration 20 uM; ASSAY_TEST Inhibition of Fungal Growth; detection method Resazurin; Absorption (OD600-OD570); plate type 384well; NBS; CORNING #3640

Row | SMILES | Inhibition (Staphylococcus aureus) | Inhibition (Acinetobacter baumannii) | Inhibition (Escherichia coli) | Inhibition (Klebsiella pneumoniae) | Inhibition (Candida albicans) | Inhibition (Cryptococcus neoformans)
1 | NC(=S)N/N=C/c1cc(-c2cccc(N)c2)ccn1 | -5.52% | 27.53% | 11.56% | 45.35% | 1.87% | -12.06%
2 | CCOC(=O)c1c(O)cc(C)nc1O | 3.86% | -15.92% | 14.23% | 12.49% | 3.14% | 13.8%
3 | CCCNC(=O)c1ccc(Cl)cc1Cl | 12.41% | -15.87% | 4.4% | 8.05% | 0.63% | -4.71%
4 | c1coc(CNc2[nH]cnc3nncc2-3)c1 | 12.65% | -12.11% | 11.54% | 7.55% | 0.96% | -6.46%
5 | CC(=O)/C=C(\C)Nc1ccccc1O | 8.26% | -10.28% | 7.16% | 26.72% | 1.01% | 2.5%
6 | COc1cccc(/C=C/c2nccc3ccccc23)c1OC | 13.01% | 1.37% | 11.96% | 0.37% | 0.68% | -13.37%
7 | O=C1C(CO)C(CO)C(CO)C1CO (configuration not stated) | 12.78% | -16.04% | 12.18% | 2.22% | -0.61% | -11.22%
8 | NS(=O)(=O)c1ccc(/N=N/c2ccc(O)[nH]c2=O)cc1 | -4.07% | -21.96% | 14.83% | 2.74% | 3.25% | -15.42%
9 | C[C@]12CC[C@@H]3c4ccc(OCC(=O)O)cc4CC[C@H]3[C@@H]1CCC2=O | 9.17% | -16.81% | 9.71% | 8.63% | 3.7% | -16.24%
10 | Cc1cccc(N2CCN(CC(O)COc3ccc(Cl)cc3)CC2)c1 (configuration not stated) | 13.02% | 4.97% | 5.23% | 7.2% | 0.39% | -12.55%
11 | O=C(Nc1csnn1)c1csnn1 | -7.63% | -6.51% | -0.35% | -1.22% | 2.96% | 1.57%
12 | c1ccc(NN(Cc2ccncc2)c2ccccc2)cc1 | -5.2% | -18.1% | 6% | 7.57% | 0.97% | -6.08%
13 | Cc1nc2ccc(Cl)cn2c1[N+](=O)[O-] | 1.58% | 13.48% | -8.75% | 13.85% | 5.38% | -3.42%
14 | CC1(C)SC(C)(C)N(C=O)C1C(=O)O (configuration not stated) | -0.19% | -4.51% | 4.94% | 4.48% | 1.14% | -3.91%
15 | Cc1ccc(-n2nnnc2-c2cccnc2)cc1 | 21.74% | -2.15% | 12.35% | 4.8% | -0.65% | -9.13%
16 | Cn1cnc([N+](=O)[O-])c1Sc1nc[nH]n1 | 12.64% | 10.96% | 6.64% | 17.02% | 2.6% | -9.11%
17 | Oc1ccccc1-c1nnco1 [FENADIAZOLE] | 4.3% | -3.75% | 4.12% | 8.02% | 0.92% | -7.26%
18 | c1cncc(-c2nc3ccccc3s2)c1 | -7.01% | 4.56% | -11.97% | 2.37% | 4.69% | 25.76%
19 | C#CCSc1nnnn1-c1ccc(Br)c(C)c1 | 21.42% | 5.77% | 6.7% | 10.23% | 1.42% | -16.38%

Row | SMILES | Inhibition (Staphylococcus aureus) | Inhibition (Acinetobacter baumannii) | Inhibition (Escherichia coli) | Inhibition (Klebsiella pneumoniae) | Inhibition (Candida albicans) | Inhibition (Cryptococcus neoformans)
20 | CCOC(=O)Cc1csc2nc(-c3ccccc3)nn12 | -0.44% | -7.19% | 5.98% | -2.91% | 3.06% | -9.7%
21 | Oc1nc2[nH]c(Cl)nc(Cl)c-2n1 | 12.09% | -10.58% | 13.78% | 9.63% | -2.33% | -19.04%
22 | OC1(Cc2ccccc2)CCNCC1 | 8.09% | -10.57% | 6.88% | 12.17% | 7.54% | -0.07%
23 | CCOC(=O)c1ccc2c(c1)NCc1cccc(OC)c1O2 | 4.26% | -16.83% | 9.22% | 6.83% | 9.96% | -17.21%
24 | Nc1nc(N)c(/C=N/c2ccc(Br)cc2)c(Nc2ccc(Br)cc2)n1 | -2.53% | -11.54% | 5.75% | -1.66% | -1.08% | 1.82%
25 | Cc1ccc(S(=O)(=O)Oc2cc(N)c3c(n2)CCC3)cc1 | 2.13% | -12.3% | 7.8% | 9.4% | 1.38% | -7.75%
26 | Sc1ncc2cnccn12 | -4.23% | -8.79% | 10.26% | 3.96% | 0.86% | -12.71%
27 | [O-]/[N+](=C\c1ccccc1)CC1(O)CCCCC1 | 12.91% | 10.28% | 21.78% | 2.39% | 5.54% | 9.39%
28 | Clc1nnc(NC2CCCCC2)c(Cl)c1Cl | -0.25% | -5.61% | 15.05% | 1.58% | 27.2% | -9.26%
29 | CCCCn1cnc2c(S)nc(N)nc21 | 6.68% | -8.46% | -1.37% | 7.23% | 1.37% | -12.06%
30 | CCOC(=O)c1cc(OCC)c2c(ccc3ccccc32)n1 | -12.94% | 1.72% | -4.9% | 7.15% | 2.28% | -11.11%
31 | O=c1[nH]nc(-c2cc(-c3ccccc3)nc3ccccc23)o1 | 7.26% | -11.03% | 4.61% | 4.91% | 0.17% | -2.09%
32 | CC(C)(C)n1nc(C2CC2)cc1NC(=O)Nc1ccc(Cl)cc1 | 0.51% | 11.57% | -11.06% | 6.85% | 4.6% | 3.95%
33 | COc1cc(O)c(C(=O)/C=C/c2ccccc2)c(OC)c1 [FLAVOKAWAIN B] | 9.23% | 7.33% | 2.45% | 12.32% | 6.59% | -7.74%
34 | Cc1ccc(NC(=O)N2CCN(C)CC2)cc1NC(=O)N1CCN(C)CC1 | 2.62% | 1.03% | -22.66% | 4.06% | 0.95% | 29.46%
35 | O=[N+]([O-])c1c(N2CCN(CCO)CC2)nc2ccccn12 | 9.01% | -8.14% | 6.29% | 3.38% | -0.65% | -4.29%
36 | OC(C#Cc1ccccc1)(c1ccccc1)c1ccccc1 | 14.7% | 1.28% | -2.05% | 4.96% | 3.27% | -7.2%
37 | Cc1nc(NC(=N)N(C)C)nc(O)c1C | 4.99% | -6.08% | 5.79% | 6.63% | 0.54% | -10.51%
